According to PubChem BioAssay (NCI):
The panel holds about 83,000 compounds, 20% with a hit somewhere; the sample as a whole holds those more often.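 Results are percent growth after 48 hours of single-concentration exposure. 100 means growth as in untreated cells, lower positive values show inhibition; negative values down to -100 show cell death.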 Values without a mark were called inactive. Activity calls are given as the source filed them. Rule for the calls: active = growth percent below 10; inactive = the rest.

Legend:
Test in all cases: NCI-60 one-dose screen, 48 h (100 = growth as untreated, 0 = no growth, -100 = all killed)
Settings in all cases: 10 µM unless noted
SR leukemia = test system: SR leukemia
RPMI-8226 leukemia = test system: RPMI-8226 leukemia
OVCAR-8 ovarian = test system: OVCAR-8 ovarian
OVCAR-4 ovarian = test system: OVCAR-4 ovarian
SK-OV-3 ovarian = test system: SK-OV-3 ovarian
IGROV1 ovarian = test system: IGROV1 ovarian
OVCAR-3 ovarian = test system: OVCAR-3 ovarian
HS 578T breast = test system: HS 578T breast
NCI/ADR-RES ovarian = test system: NCI/ADR-RES ovarian
OVCAR-5 ovarian = test system: OVCAR-5 ovarian

Structure (SMILES)	growth (SR leukemia)	growth (RPMI-8226 leukemia)	growth (OVCAR-8 ovarian)	growth (OVCAR-4 ovarian)	growth (SK-OV-3 ovarian)	growth (IGROV1 ovarian)	growth (OVCAR-3 ovarian)	growth (HS 578T breast)	growth (NCI/ADR-RES ovarian)	growth (OVCAR-5 ovarian) [%]
Cc1nc2cc(O)c(O)cc2cc1Oc1ccc(NC(=O)Nc2ccc(Cl)c(Cl)c2)cc1	8.95% (active)	75.7%	47.7%	67.7%	44.9%	67.1%	67.9%	105%	59%	–
NS(=O)(=O)c1ccc(-c2cc(-c3nnc(SCC(=O)Nc4ccc(C(=O)/C=C/c5ccc(Cl)cc5)cc4)n3-c3ccccc3)c3ccccc3n2)cc1	71.3%	10.7%	89.9%	105%	103%	99.2%	101%	84.3%	–	–
CCN(CC)CCCN1C(=O)c2c(c(C)c3c(oc4ccc(O)cc43)c2C)C1=O	19.1%	-15.7% (active)	-31.8% (active)	-35.5% (active)	109%	75.2%	55.7%	81.2%	-62.9% (active)	–
NS(=O)(=O)c1ccc(NC(=O)/C(=C\c2ccc(Cl)cc2Cl)NC(=O)c2ccccc2)cc1	96.6%	92.2%	101%	97.7%	96.3%	74.9%	113%	89.6%	98.2%	–
O=C(O)[C@@H](Cc1ccc2ccccc2c1)NC(=O)n1c2ccccc2c2ccccc21	25.7%	9.9% (active)	21.2%	–	39.7%	29.6%	6% (active)	17.4%	7.01% (active)	37.6
CCn1cc(CNc2ccc(C(=O)Nc3cc4cc(OC)c(OC)cc4c(C)n3)cc2)cn1	12.2%	34.7%	28%	–	56.8%	73%	54.8%	70.3%	35.5%	93.1
CC1=C2[C@@H](CC1)[C@]1(C)O[C@@](c3ccccc3)(C[C@H]1OC(=O)CO)[C@H]2OC(=O)/C=C/c1ccccc1	68.8%	77.7%	10.3%	5.56% (active)	119%	108%	97.6%	-10.2% (active)	2.86% (active)	–
CCOC(=O)c1c(C)nc2c(c1N)CC(=O)N2Cc1ccc(OC)cc1	56.2%	67.1%	13.6%	–	8.96% (active)	46.4%	–	29.4%	34.4%	80.4
C=CN(C(=O)N1CCN(c2cc3c(cc2F)c(=O)c(C(=O)O)cn3C2CC2)CC1)c1nc(-c2ccc(OC)cc2)cs1	20.4%	-6.11% (active)	14.3%	–	17.6%	39.6%	13.7%	20.3%	37.6%	33.8
COc1cc(C2C(C(=O)OCc3ccccc3)=C(C)NC(C)=C2C(=O)OCc2ccccc2)cc(OC)c1OC	4.89% (active)	-0.546% (active)	34%	37.6%	27.5%	38.7%	35.7%	46.4%	26.1%	–
Cc1ccc2nc(/C(C#N)=C(/CCCO)NC(Cc3ccccc3)C(=O)OCc3ccccc3)[nH]c(=O)c2c1 (centres undefined)	92.3%	114%	120%	–	106%	127%	110%	183%	32.6%	89.2
CC/C(Cc1ccccc1)=C(\c1ccc(OCCCN(C)C)cc1)c1ccc(OC(=O)NCc2ccccc2)cc1	-22% (active)	60.4%	76.1%	–	91.2%	59%	87.8%	73.4%	81.4%	90.6
Cc1cc2c(cc1C)N(C(=O)CCl)CC(=O)N2	-8.95% (active)	37.5%	61.6%	–	68.9%	43.1%	6.17% (active)	72.9%	62.4%	96.8
C#CCNC(=O)[C@]1(C)CCC[C@@]2(C)[C@H]1CC=C1C=C(C(C)C)CC[C@@H]12	105%	103%	113%	101%	104%	99.3%	106%	106%	104%	–
Cc1nc2sc(C(=O)Nc3cccc(Br)c3C)c(N)c2cc1C(O)c1ccccc1 (centres undefined)	7.47% (active)	2.82% (active)	12.2%	47.1%	11.4%	15.5%	-2.75% (active)	12.3%	4.66% (active)	–
Cn1c(=O)c2[nH]c(SCC(=O)Nc3ccc(C(=O)/C=C/c4ccccc4Cl)cc3)nc2n(C)c1=O	78.1%	82.2%	95%	88.3%	97.3%	100%	94.7%	95.5%	101%	–
Cc1cccc(Oc2ccc(Nc3ncnc4ccc(NC(=O)CN5CCN(C)CC5)cc34)cc2Cl)c1	4.43% (active)	-27.9% (active)	13.2%	-13.5% (active)	6.73% (active)	-21.9% (active)	10.1%	-2.13% (active)	46.9%	–
O=C(/C=C/c1ccc(Oc2ccc(Br)cc2)cc1)c1ccc(Br)cc1	85.7%	83.5%	94.7%	95%	108%	99%	102%	102%	–	–
COc1cc2nc3sc(C(=O)Nc4ccc(C(=O)OC(C)C)cc4)c(C(=O)Nc4ccc(Cl)cc4C)n3c(=O)c2cc1OC	19.5%	52.7%	35.4%	69.5%	91.4%	17%	77.2%	58.9%	62.3%	–
NS(=O)(=O)c1ccc(C(=O)NN2C(=O)c3c(Br)c(Br)c(Br)c(Br)c3C2=O)cc1	94.5%	102%	106%	–	116%	104%	105%	94.6%	110%	107
NC(=O)c1cccc([C@@H]2O[C@H](CO)[C@@H](O)[C@H]2O)c1	84%	-25.7% (active)	9.76% (active)	-20.6% (active)	28.7%	110%	70.6%	5.46% (active)	23.8%	–
Cc1nc2c(c(=O)[nH]1)C(c1ccccc1)c1ccc3ccccc3c1O2 (centres undefined)	19.3%	27.1%	–	64.2%	11.1%	38.9%	0.0339% (active)	22.6%	14.6%	–
O=S(=O)(Oc1ccc(Br)cc1)c1ccc(Cl)cc1	98.3%	99.7%	–	98.9%	108%	98.8%	98.3%	104%	96.2%	–
N#Cc1cccc(C2C3=C(COC3=O)N(CCO)c3cc4c(cc32)CCC4)c1 (centres undefined)	14.8%	19.3%	–	–	32.1%	22.5%	-10.5% (active)	28.2%	2.04% (active)	43.5
CCN(CC)CCCN1C(=O)c2c(c(C)c3c(oc4ccc(OC)cc43)c2C)C1=O	102%	99.3%	–	117%	109%	94.6%	108%	99.2%	95.7%	114
CC(=O)c1sc2sc(C(C)=O)c(C)c2c1C	75.6%	66.7%	–	108%	81.2%	101%	110%	92%	–	93.2
COc1ccc(/C=C/C(=O)c2cc3c(N)c(C(=O)Nc4cccc(Cl)c4C)sc3nc2C)cc1	16.2%	-11.8% (active)	–	37%	23.8%	21.9%	8.05% (active)	6.35% (active)	-25.5% (active)	27.6
Oc1c(CN2CCC(N3CCCCC3)CC2)cc(Cc2cc(CN3CCC(N4CCCCC4)CC3)c(O)c3ncccc23)c2cccnc12	12.1%	25.4%	–	20.7%	20.5%	22.9%	11.1%	52.8%	48.4%	42.1
CCCC(CC)(C(=O)Nc1ccc2nc(C)cc(N)c2c1)C(=O)Nc1ccc2nc(C)cc(N)c2c1	96.1%	100%	–	83.8%	93.1%	111%	108%	106%	109%	85.1
